Test results taken from the supplement of paper PMC10338343.
± gives the standard deviation.

Test system: MILI (PIWIL2) piRISC loaded with piRNA #1 (26 nt)
Assay: pre-steady-state target cleavage rate (min^-1); guide: piRNA #1 5'p-UGAGGUAGUAGGUUGUAUAGUAUCCA; MIWI and MILI are mouse PIWI proteins and EfPiwi is from a freshwater sponge; tags in brackets are library labels; higher = faster piRNA-guided slicing of the target
Conditions: auxiliary factor: 500 nM mouse GTSF1
Procedure, shortened: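 Cleave-'n-Seq used a transcribed, DNA-blocked target RNA library at 0.1 nM and active affinity-purified piRISC with one synthetic guide at 1 nM, with or without 500 nM GTSF1 partner protein, in HEPES–potassium acetate buffer at 33 °C for 0–8 or 0–960 min. Uncleaved targets were sequenced and normalised to depth and to weakly complementary targets, and three trials were pooled with k3 capped at 0.0001 min^-1. The pre-steady-state cleavage rate was estimated by a burst-and-steady-state fit.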

First: GGAGACCUAUGAUUACAACCUACUACCUUA
Second: GGAGACCUAUGUAUAAAACCUACUACCUCA
The “pre-steady-state target cleavage rate” value of the first is lower: 0.00425 ± 0.0023 for the first, 0.0488 ± 0.0094 for the second.

GGAGAGGAUACUAUACAACCUACUAUCCUCA and GGAGACCUAUGUAUUCAACCUACUACGUCA are within error of each other in “pre-steady-state target cleavage rate” value: 0.0143 ± 0.0055 for the first, 0.00786 ± 0.0022 for the second.

GGAGACCUAUGUAUCAACCUACUACCUCA and GGAGACCUUACUAUACAACCUUCAACCUCA are within error of each other in “pre-steady-state target cleavage rate” value: 0.00951 ± 0.0023 for the first, 0.00437 ± 0.003 for the second.

Compared with GGAGACCUAUGAUAUGUUCCUACUACCAGA, GGAGACCUAACUAUACAUCCUUCUACCUCA is higher in “pre-steady-state target cleavage rate” value: < 0.0001 for the first, 0.0117 ± 0.0069 for the second.

First: GGAGACCUAUGAUAUGUUCCUACUAGCUCA
Second: GGAGACCUAUGUAAACAACCUUCUACCUCA
The “pre-steady-state target cleavage rate” value of the first is lower: < 0.0001 for the first, 0.00363 ± 0.0033 for the second.

Going from GGAGACCUAUGUAUACAACCUACGUACCUCA to GGAGUGGAUUCUAUACAACCUACUACCACA, the “pre-steady-state target cleavage rate” value rises from 0.0295 ± 0.0083 to 0.121 ± 0.011.

Going from GGAGACCUAACAAUAGAACCUACUACCUCA to GGAGUGGAUACUAUACCACCUACUACCUCA, the “pre-steady-state target cleavage rate” value rises from 0.0656 ± 0.012 to 0.188 ± 0.012.

Compared with GGAGACCUAUGUAAACAACCUACUAGCUCA, GGAGUGGAAUGUAUACAACCUACUACCUCA is higher in “pre-steady-state target cleavage rate” value: 0.00495 ± 0.0023 for the first, 0.0864 ± 0.0076 for the second.

Going from GGAGAGGAUACUAUACUACCUACUACCUCA to GGAGACCUAUGAUAACAACCUCCUACCUCA, the “pre-steady-state target cleavage rate” value falls from 0.173 ± 0.011 to 0.00522 ± 0.0021.

Going from GGAGACCAUACUAUUGUACCUACUACCUCA to GGAGACCUAUGUAUACAAGCUACUUCCUCA, the “pre-steady-state target cleavage rate” value rises from 0.0647 ± 0.009 to 0.101 ± 0.013.

First: GGAGACCAUACUAUACUUGCUACUACCUCA
Second: GGAGACCUAACUAUACUACCUACUACCACA
The “pre-steady-state target cleavage rate” value of the first is lower: 0.0454 ± 0.0044 for the first, 0.0974 ± 0.017 for the second.

Compared with GGAGACCUAUGAUAGCAACCUACUACCUCA, GGAGACCUAACUAUACAACCUACUACGCUCA is higher in “pre-steady-state target cleavage rate” value: 0.00366 ± 0.0022 for the first, 0.212 ± 0.042 for the second.

Compared with GGAGACCUUACUUUUCAACCUACUACCUCA, GGAGACCUAUGUAUACAACCUACUACCAGA is lower in “pre-steady-state target cleavage rate” value: 0.0874 ± 0.01 for the first, 0.055 ± 0.009 for the second.

Going from GGAGACCUAUGAUUACAAGCUACUAGCUCA to GGAGACCUAUGUAUACAACCUACUACCUAA, the “pre-steady-state target cleavage rate” value rises from 0.00635 ± 0.0034 to 0.0593 ± 0.0072.

Compared with GGAGACCUAUGAUUACAAGCUACUUCCUCA, GGAGACCUAUCUAUACAAGCUACUACCACA is higher in “pre-steady-state target cleavage rate” value: 0.0143 ± 0.0037 for the first, 0.278 ± 0.019 for the second.

GGAGACCUAUGUAUACAUGCUACUACCUCA and GGAGACCUUUCUAUACAACCUACUAGCUCA are within error of each other in “pre-steady-state target cleavage rate” value: 0.0469 ± 0.007 for the first, 0.0622 ± 0.013 for the second.

GGAGACCUAUGAAUACAACUUACUACCUCA and GGAGACCUAUCAAUACAACGUACUACCUCA are within error of each other in “pre-steady-state target cleavage rate” value: 0.00939 ± 0.003 for the first, 0.00874 ± 0.0028 for the second.

Compared with GGAGACCUAAGUAUACAAGCUACUACCUCA, GGAGACCUAACUAUACAACCUACAAGCUCA is lower in “pre-steady-state target cleavage rate” value: 0.124 ± 0.011 for the first, 0.0191 ± 0.011 for the second.

First: GGAGACCUAUGAAUACAUCCUACUACGUCA
Second: GGAGACCUAACUAUACAACCUACUACCCUCA
The “pre-steady-state target cleavage rate” value of the first is lower: 0.00336 ± 0.0019 for the first, 0.185 ± 0.034 for the second.

First: GGAGACCUAUGUAUACAAGCUACUACCUCA
Second: GGAGACGUUACUAUACAACCUACUUCCUCA
The “pre-steady-state target cleavage rate” value of the first is higher: 0.147 ± 0.013 for the first, 0.0496 ± 0.013 for the second.
